Results from PubChem BioAssay (NCATS).
Records with an inconclusive call do not appear. Where a call stands in place of a potency, no number is given. Activity calls are given as the source filed them. Calls come from the whole dose curve; as a rule, active = well fitted inhibition curve with a large enough effect; inconclusive = small, poorly fitted or top-dose-only effect; inactive = flat fitted curve, though single readings scatter.

Target: Tyrosine-protein phosphatase non-receptor type substrate 1 (Homo sapiens) + Leukocyte surface antigen CD47 (Homo sapiens) (UniProt P78324+Q08722)
Sequence (P78324 whole entry, looked up): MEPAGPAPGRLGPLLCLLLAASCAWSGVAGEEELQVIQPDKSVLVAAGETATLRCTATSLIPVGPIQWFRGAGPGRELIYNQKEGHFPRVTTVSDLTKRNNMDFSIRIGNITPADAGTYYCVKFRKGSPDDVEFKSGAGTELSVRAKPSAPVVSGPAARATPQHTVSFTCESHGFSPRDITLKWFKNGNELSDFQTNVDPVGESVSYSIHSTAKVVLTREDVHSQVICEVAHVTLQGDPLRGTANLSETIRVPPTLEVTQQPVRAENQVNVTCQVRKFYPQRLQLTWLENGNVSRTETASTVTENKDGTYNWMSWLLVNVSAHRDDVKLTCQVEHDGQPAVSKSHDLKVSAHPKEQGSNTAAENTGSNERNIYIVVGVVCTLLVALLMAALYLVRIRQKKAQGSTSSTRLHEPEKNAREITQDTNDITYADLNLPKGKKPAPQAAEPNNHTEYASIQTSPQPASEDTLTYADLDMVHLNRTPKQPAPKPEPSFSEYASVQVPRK
Sequence (Q08722 whole entry, looked up): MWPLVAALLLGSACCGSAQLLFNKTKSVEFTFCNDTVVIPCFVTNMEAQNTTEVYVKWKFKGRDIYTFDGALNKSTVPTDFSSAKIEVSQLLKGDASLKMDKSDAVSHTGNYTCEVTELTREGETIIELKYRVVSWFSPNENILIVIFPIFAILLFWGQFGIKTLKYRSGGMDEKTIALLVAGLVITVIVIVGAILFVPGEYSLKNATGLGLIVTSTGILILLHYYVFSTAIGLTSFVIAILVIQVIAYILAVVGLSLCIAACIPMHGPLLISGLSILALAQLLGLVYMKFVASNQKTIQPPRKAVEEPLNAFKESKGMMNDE
Assay: CD47-SIRPalpha protein protein interaction - Alpha assay qHTS validation (AID 1347059);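 for potency: bead proximity luminescence from CD47 binding SIRPalpha after compound preincubation with SIRPalpha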
Details: AlphaScreen CD47-His/biotin-SIRPalpha binding, LOPAC; series mostly up to 38.3 µM
From the text: SIRPalpha is a myeloid cell expressed immunomodulatory receptor that binds the tumor expressed immune checkpoint CD47. Therapeutic disruption of this interaction leads to immune-mediated tumor rejection. This assay was used to quantitate CD47-SIRPalpha binding biochemically and evaluate chemical libraries for novel CD47-SIRPalpha inhibitors. To recapitulate the biological interaction of CD47 and SIRPalpha, we designed expression constructs to produce their recombinant, soluble, extracellular interaction domains. CD47 was produced with an N-terminal 6His tag. SIRPalpha was produced with an N-terminal Avi-Tag for site-specific biotin incorporation. The CD47-SIRPalpha interaction was measured by AlphaScreen using affinity tag linked reagents (Ni-NTA acceptor bead and streptavidin donor bead). SIRPalpha without biotin incorporation was used as a positive control inhibitor.
PROTOCOL TABLE (as described by Miller, T. et al. 2019)
SEQUENCE No. (e.g., 1, 2, 3, etc.); […] (e.g., Cells, Incubation, Reagent, etc.); VALUE and DESCRIPTION.
1a. Reagent. 2 uL SIRPalpha-biotin (25 nM) added to respective wells in Assay buffer; white/solid bottom high base, med bind 1536-well plates (Greiner 789075)
1b. Reagent. 2 uL Assay buffer negative control for background fluorescence
2. Reagent. 23 nL library compounds (7-pt, 1:4 intraplate titration series) or DMSO control transferred by Pin Tool
3. Centrifuge. Centrifuge plate for 30 s at 1000 RPM
4. Incubation.#Incubate reagents at room temperature for 30 min, protected from light
5. Reagent. 2 uL CD47-His (12.5 nM) in Assay buffer
6. Centrifuge. Centrifuge plate for 30 s at 1000 RPM
7. Incubation.#Incubate reagents at room temperature for 30 min, protected from light
8. Reagent. 1 uL Ni-NTA beads (10 ug/mL) added to respective wells
9. Reagent. 1 uL SAV beads (10 ug/mL) added to respective wells
10. Centrifuge. Centrifuge plate for 30 s at 1000 RPM
11. Incubation. Incubate reagents at room temperature for 30 min, protected from light
12. Detector. Measure AlphaScree n on EnVision (1536A1 aperture)
Where possible, perform Donor bead dilution and addition away from direct sunlight or with bright overhead lights turned off (<100 lux, similar to hallway lighting). Lighting should still be bright enough to allow accurate pipetting.
1. Assay buffer composition.#Phosphate buffered saline (PBS; 10 mM Phosphate, 137 mM NaCl, and 2.7 mM KCl; pH 7.4), 0.05% IGEPAL CA-630
2. 23nL of […] library compounds (7 plates) or DMSO vehicle control transferred to 9 Greiner white/solid bottom high base, TC plates in 7 interplate 1:5 titrations (see Yasgar, A. et al. 2008) with Pintool. Two of the 9 plates are DMSO-only in compound field at beginning and end of compound library-treated plates.
12. Aperture = 1536 plate HTS AlphaScreen; plate-detector distance = 0; Total measurement time = 240; Ex. time = 80 ms (33%); Afterglow CT1 corr. factor = 0; Glow CT2 corr. factor = 0; Bleach CT3 corr. factor = 0; Ref. signal= 417733; Ref. AD gain = 2
Potency is the fitted concentration of half-maximal effect.

SMILES	Potency	outcome
NS(=O)(=O)c1cc2c(cc1Cl)NCNS2(=O)=O	inactive	
CN1CCN2c3ccccc3Cc3ccccc3C2C1 (stereo not given)	inactive	
Nc1nnc(-c2cccc(Cl)c2Cl)c(N)n1	inactive	
NC(CO)C(=O)NNCc1ccc(O)c(O)c1O (stereo not given)	13.1 µM (active)	
Clc1ccc(C(c2ccccc2Cl)C(Cl)Cl)cc1 (stereo not given)	inactive	
CC(C)C(=O)Nc1ccc([N+](=O)[O-])c(C(F)(F)F)c1	inactive	
CN1C(C(=O)Nc2ccccn2)=C(O)c2ccccc2S1(=O)=O	inactive	
Cn1c(=O)c2[nH]cnc2n(C)c1=O	inactive	
Nc1c2c(nc3ccccc13)CCCC2	inactive	
COc1ccccc1OCC(O)CN1CCN(CC(=O)Nc2c(C)cccc2C)CC1 (stereo not given)	inactive	
NC(=O)OCC(COC(N)=O)c1ccccc1	inactive	
CCOC(=O)C(C)(C)Oc1ccc(Cl)cc1	inactive	
O=C(CCCN1CCC(O)(c2ccc(Cl)cc2)CC1)c1ccc(F)cc1	inactive	
CC(C)NCC(O)c1ccc(O)c(O)c1 (stereo not given)	inactive	
COc1ccc2[nH]cc(CCNC(C)=O)c2c1	inactive	
CCCNCC(O)COc1ccccc1C(=O)CCc1ccccc1 (stereo not given)	inactive	
CN(C)C(=O)C(CCN1CCC(O)(c2ccc(Cl)cc2)CC1)(c1ccccc1)c1ccccc1	inactive	
COc1ccccc1N1CCN(CC(O)COc2cccc3ccccc23)CC1 (stereo not given)	inactive	
Cc1ccc(C(=O)Nc2ccc(S(=O)(=O)O)c3cc(S(=O)(=O)O)cc(S(=O)(=O)O)c23)cc1NC(=O)c1cccc(NC(=O)Nc2cccc(C(=O)Nc3cc(C(=O)Nc4ccc(S(=O)(=O)O)c5cc(S(=O)(=O)O)cc(S(=O)(=O)O)c45)ccc3C)c2)c1	inactive	
COc1ccccc1OCCNCC(O)COc1cccc2[nH]c3ccccc3c12 (stereo not given)	inactive	

SMILES	Potency	outcome
COc1cc2c(c(OC)c1OC)-c1ccc(OC)c(=O)cc1[C@@H](NC(C)=O)CC2	inactive	
CN(C)CCOC(c1ccccc1)c1ccccc1		inactive
Cn1ccc2cc3c(cc21)CCN3C(=O)Nc1cccnc1	inactive	
Cc1ccc(-c2cc(C(F)(F)F)nn2-c2ccc(S(N)(=O)=O)cc2)cc1	inactive	
O=C(c1ccc(F)cc1)C1CCN(CCn2c(=O)[nH]c3ccccc3c2=O)CC1	inactive	
CN(Cc1cnc2nc(N)nc(N)c2n1)c1ccc(C(=O)N[C@@H](CCC(=O)O)C(=O)O)cc1	inactive	
O=c1[nH]cc(F)c(=O)[nH]1	inactive	
CN(C)CCC=C1c2ccccc2C=Cc2ccccc21	inactive	
CC(=O)OCC(CCn1cnc2cnc(N)nc21)COC(C)=O	inactive	
Nc1nc2c(ncn2COC(CO)CO)c(=O)[nH]1	inactive	
CC(C)(C)C(=O)Oc1ccc(S(=O)(=O)Nc2ccccc2C(=O)NCC(=O)O)cc1	inactive	
CC(CCc1ccc(O)cc1)NCCc1ccc(O)c(O)c1 (stereo not given)	inactive	
COc1cc2nc(N3CCN(C(=O)c4ccco4)CC3)nc(N)c2cc1OC	inactive	
NCCc1cnc[nH]1	inactive	
Cc1cc(C(C)(C)C)c(O)c(C)c1CC1=NCCN1	inactive	
O=C1c2c(O)ccc(O)c2C(=O)c2c(NCCNCCO)ccc(NCCNCCO)c21	0.826 µM (active)	
NCCCCCC(=O)O	inactive	
C[C@](N)(Cc1ccc(O)c(O)c1)C(=O)O	inactive	
NC(=O)NO	inactive	
COc1cc2nc(N3CCN(C(=O)C4COc5ccccc5O4)CC3)nc(N)c2cc1OC (stereo not given)	inactive	
